# From PubChem BioAssay
# D3 ag: activates the human D3 dopamine receptor; D3R DiscoveRx beta-arrestin cells, luminescence, 90 min; 0.58% of 410,000 active; P35462; max activation, %; in the data active means max activation above about 30%; further: 0% is about no effect
# Target sequence (P35462 whole entry, looked up): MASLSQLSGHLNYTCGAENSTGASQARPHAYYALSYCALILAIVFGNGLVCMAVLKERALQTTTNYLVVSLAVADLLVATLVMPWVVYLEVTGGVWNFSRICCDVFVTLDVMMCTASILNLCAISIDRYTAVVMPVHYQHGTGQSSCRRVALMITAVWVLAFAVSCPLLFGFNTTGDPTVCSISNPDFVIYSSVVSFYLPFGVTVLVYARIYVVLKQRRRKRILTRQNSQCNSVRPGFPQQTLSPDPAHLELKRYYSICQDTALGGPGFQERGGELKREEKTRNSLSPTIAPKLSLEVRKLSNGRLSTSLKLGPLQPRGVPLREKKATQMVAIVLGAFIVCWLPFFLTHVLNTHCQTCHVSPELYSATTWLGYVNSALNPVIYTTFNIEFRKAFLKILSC
#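 Cells at 1500/well, incubated overnight, then treated with pinned compounds (dopamine as control) for 90 min at 37 degrees C. DiscoveRx reagent added for 30 - 60 minutes at room temperature; luminescence read.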
# DRD3 antagonist: antagonists of human D3 dopamine receptor. P35462. D3R cells, DiscoveRx beta-arrestin luminescence, antagonist mode; active compounds read low. max response, negative = inhibition, %. 2.5% of 360,000 active; in the data active means max response below about -50%; inconclusive means no clear call, values can overlap the other calls; further: on the % scale 0 is the no-effect control and ±100 the full control effect
#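 Cells plated overnight at 1500 cells/well, then exposed to library compounds with dopamine controls for 90 minutes at 37 degrees C. DiscoveRx reagent added for 30–60 minutes at room temperature; luminescence read, quantitative HTS format.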
# D1 potentiator: human D1 dopamine receptor positive modulation; HEK293 TREx D1 cells, calcium flux, dopamine EC20 potentiation; potentiation, % at 10 µM; 0.036% of 360,000 active; in the data active means potentiation above about 30%; further: 0% is about no effect
# D1 antagonist: antagonists of human D1 dopamine receptor; P21728; activity change, negative = inhibition, % at 10 µM; 3.2% of 360,000 active; HEK293 TREx D1 cells, calcium flux, dopamine EC80; active compounds read low; in the data active means activity change below about -30%; further: on the % scale 0 is the no-effect control and ±100 the full control effect
#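 Compound effects on dopamine-evoked calcium signalling were measured in tetracycline-induced HEK293 Trex D1 cells. Dopamine at EC80 followed a 180 s compound pre-read, and fluorescence was tracked kinetically for 180 s more.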
# D1 agonist: agonists of human D1 dopamine receptor; activation, % at 2 µM; HEK293 T-REx D1 cells, calcium flux, agonist mode; 1% of 360,000 active; P21728; in the data active means activation above about 30%; further: 0% is about no effect
#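 Tetracycline-induced HEK293 TREx D1 cells, force-coupled to calcium signalling, were dye-loaded with a no-wash calcium kit. Compound was pin-added after a 10 s baseline. Fluorescence was read kinetically at 1 cycle/s for 180 s, with calcium rises flagged as agonism.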
# Numbers without * were called inactive; ? = inconclusive; nt = no result shown. Compounds with a hit are over-represented: about 6% of the library has one in this group of screens.
SMILES,D3 ag,DRD3 antagonist,D1 potentiator,D1 antagonist,D1 agonist
CCOc1ccccc1CNC(=O)c1cc(-c2ccc(Cl)s2)nc2ccccc12,6.5,nt,1.5,4.8,1.8
COc1ccccc1Nc1sc(C(=O)c2ccc(C)cc2C)c(N)c1S(=O)(=O)c1ccccc1,-9.9,nt,-4.1,-2.5,6.5
Cc1ccc(CCNC(=O)c2cn(C)c3ccc(S(=O)(=O)N4CCCCC4)cc3c2=O)cc1,-5.5,nt,-1.8,12.5,-0.1
CCOc1cc(C(=O)OCc2cc(=O)n3nc(C4CC4)sc3n2)cc(OCC)c1OCC,4.1,nt,10.1,-1.1,-0.3
COc1ccc(-c2nc3ccccc3s2)cc1NC(=O)COc1cccc(C)c1,0.9,nt,-2.8,5.0,6.0
N#C/C(=C\C1CC=CCC1)c1nc2ccccc2[nH]1 (centres undefined),-5.5,-12.4,-10.5,-35.1*,22.1
CC1(c2ccc(OC(F)F)cc2)NC(=O)N(CC(=O)Nc2ccc(S(N)(=O)=O)cc2)C1=O (centres undefined),-1.1,-0.5,-0.8,-0.7,3.9
CCN(Cc1ccccc1)C(=O)C1CCN(Cc2ccc(OC)c(OC)c2OC)CC1,-35.1,-51.4*,-6.1,12.6,1.4
CCOc1ccc(OCC(=O)Nc2nnc3n2CCS3)cc1,-11.0,nt,-6.7,-17.1,0.1
CCOC(=O)c1c(C)[nH]c(C)c1S(=O)(=O)NCC(=O)Nc1ccc(C)c(N(C)C)c1,-16.3,nt,0.5,-8.9,3.8
COc1cc(OC)cc(C(=O)NC2CC3CCC(C2)N3C)c1 (centres undefined),-8.2,-9.4,-13.7,-54.4*,1.0
Cc1nn(CC(=O)NCCCN2CCN(Cc3ccccc3)CC2)c(=O)c2cc(-c3ccccc3)nn12,-16.6,-65.8*,-4.5,-15.0,4.2
CCOC(=O)c1ccc(NC(=O)CC2C(=O)N(c3ccccc3)C(=O)N2C2CCCCC2)cc1 (centres undefined),-13.3,nt,-0.7,-0.1,0.8
Nn1c(SCC(=O)Nc2ccc3c(c2)OCCO3)nnc1-c1cccnc1,4.5,4.9,-1.1,-37.4*,2.2
CCCCCCCCCCn1c2c(c(=N)c3c1CCC3)CCC2,-6.0,-27.0,-2.5,1.4,22.2
O=C(CCN1CCN(Cc2ccccc2)CC1)NNC(=O)Nc1cccc(Cl)c1,-25.7,?,-5.4,-14.6,2.1
Cn1c(=O)c2c(-c3ccccc3)n3c4ccccc4nc(-c4ccccc4)c3c2n(C)c1=O,9.8,nt,-4.9,3.6,1.0
C[C@H](NC(=O)c1[nH]cnc1C(=O)Nc1ccc(CNC(=O)OC(C)(C)C)cc1)C(=O)OCc1ccccc1,80.5*,41.9,4.0,6.4,4.3
O=C(CSc1nnc(Nc2ccccc2)s1)NCc1ccco1,-1.2,14.7,-3.5,3.9,1.3
COc1cccc(C)c1NC(=O)C(OC(=O)CNC(=O)c1ccccc1)c1ccccc1 (centres undefined),nt,nt,-2.2,27.0,2.3
CCN(CC)CCNC(=O)c1ccc(NC(=O)c2cn(-c3ccccc3)nc2-c2cccs2)cc1,-7.5,-11.5,-10.8,-80.5*,13.7
CCOc1ccc(/C=C/C(=O)N(CC)CC(=O)Nc2ccc3c(c2)OCCO3)cc1OCC,-18.1,-56.6*,-13.3,-16.3,-0.2
Cc1ccc(S(=O)(=O)c2nnn3c2nc(NC(C)c2ccccc2)c2sccc23)cc1 (centres undefined),-14.2,nt,-1.0,-17.4,8.7
Cc1ccc(NC(=O)Cn2cc(C(=O)c3ccco3)c3ccccc32)c(C)c1,-6.2,nt,0.0,-12.1,7.1
COC(=O)c1ccc(C)cc1,1.6,12.4,nt,nt,nt
SMILES,D3 ag,DRD3 antagonist,D1 potentiator,D1 antagonist,D1 agonist
COc1cc(OC)cc(-c2nc3ccccc3c(=O)n2OC(=O)c2ccc(C)c(C)c2)c1,30.0*,108.8,4.8,1.3,1.4
CCOC(=O)C1CCC(CN(Cc2c(Cl)cccc2Cl)S(=O)(=O)c2ccc(Cl)cc2)CC1 (centres undefined),-1.2,nt,-2.0,10.8,5.3
N/C(=N\OC(=O)Cc1cccs1)c1ccccc1,-6.8,13.0,-8.4,-38.2*,1.1
Cc1cccc(C(=O)Nc2oc(-c3ccccc3)cc2C#N)c1,-17.8,-10.0,-4.1,-48.5*,6.3
COc1ccc(OC)c(CCNC(=O)CN2C(=O)COc3ccc(S(=O)(=O)N4CCC(C)CC4)cc32)c1,5.3,nt,4.7,-21.8,1.5
COc1ccc(CCN(C)C(=O)Cc2ccc(-c3ccccc3)cc2)cc1OC,5.2,-8.9,-1.9,-31.5*,10.2
Cc1ccc(Cl)cc1N1CCN(C(=O)c2sc3nc4n(c(=O)c3c2C)CCC4)CC1,0.9,nt,-1.6,4.8,-0.8
